Marburg entry inh = inhibitors of Marburg virus binding or cell entry. Marburg virus pseudotyped entry inhibition, cell reporter. Potency, µM (series often up to 37.8 µM), usual class: inhibitors. hit rate 1.8% among 300,000. AID 540276; calls by dose curve; tested in HEK293 cells
HCV inh = blocks hepatitis C virus | Huh7.5.1 HCVcc-Cre infection, luciferase reporter, 44 h | Potency, µM (highest dose often 41.8 µM), hits mostly inhibitors | hit rate 3.4% among 340,000 | AID 651820; active = well fitted inhibition curve with a large enough effect; inconclusive = small, poorly fitted or top-dose-only effect, or another doubt; inactive = no such curve, though single readings can be large or run the other way
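Cells (1,000/well) were plated 4 h before compound, then infected with HCVcc-Cre virus (~0.5 moi). After 44 h further culture, infection was read as luciferase luminescence following a 15 min substrate incubation at room temperature.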
Vaccinia Venus = vaccinia inhibition (Venus reporter); Vaccinia virus Venus reporter expression, fluorescence; Potency, µM (titrated, usually from 36.5 µM), hits mostly inhibitors; hit rate 0.46% among 330,000; AID 720580; calls by dose curve; tested in A549 cells; note: nearly all actives have a fitted effect of over 30% in size
HCMV antiviral = human cytomegalovirus inhibition. HFF cells, HCMV-luciferase reporter, 72 h; stronger effect = lower value. hit rate 4.5% among 410,000. AID 1259415. activity change, negative = inhibition, % at 57.5 µM; in the data active = activity change below about -60%; inconclusive = no clear call, values can overlap the other calls; inactive = above about -39%
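Human foreskin fibroblasts infected with luciferase-reporter HCMV at MOI 1 PFU/cell, compounds at two doses. Luciferase measured 72 h post infection; normalized to buffer-only basal and Salinomycin (10uM) controls.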
LASV entry inh = Lassa virus entry inhibition; Lassa virus pseudotype entry inhibition, cell reporter; Potency, µM (highest dose often 37.9 µM), most hits filed as inhibitors; hit rate 1.2% among 300,000; AID 540256; calls by dose curve; tested in HEK293 cells; note: nearly all actives have a fitted effect of over 50% in size
VACV mCherry inh = vaccinia inhibition (mCherry reporter). Vaccinia virus mCherry reporter infection, fluorescence. Potency, µM (doses to about 36.5 µM), actives largely listed as inhibitors. hit rate 0.63% among 310,000; calls by dose curve; tested in A549 cells; note: nearly all actives have a fitted effect of over 35% in size
A number is an active result; - = inactive; ? = inconclusive; . = no result shown; [ ] = dose if it differs, or a comment. Compounds with a hit are over-represented: about 7.8% of the library has one in this group of screens.

SMILES | Marburg entry inh | HCV inh | Vaccinia Venus | HCMV antiviral | LASV entry inh | VACV mCherry inh
O=C(CCCN1C(=O)/C(=C/c2ccccc2OC(F)F)SC1=S)Nc1cccnc1 | ? | 11µM | ? | -65 | ? | ?
CN1C(=O)CC(CC(=O)N2CCCCC2CCO)(c2cccc(F)c2)C1=O (stereo not given) | . | . | - | . | . | -
COc1ccc(/C=N/NC(=O)c2cccc(C(=O)N/N=C/c3ccc(OC)c(OC)c3)n2)cc1OC | . | - | . | ? | . | .
CCC(=O)Nc1cccc(-n2nnnc2SCC(=O)NCc2ccco2)c1 | - | - | - | - | ? | -[1.46 µM]
CCOc1ccc(NC(=O)CC2C(=O)OCCN2CC)cc1 (stereo not given) | - | . | - | - | - | -
CCCOc1ccccc1OCC(=O)Nc1ccc(S(=O)(=O)N2CCCC2)cc1 | ? | 10µM | - | - | - | -
C/C1=C\CC(C)(C)/C=C/C(=O)[C@@H](C)CCC[C@H](C)CC(=O)C1 | . | . | . | - | . | .
C(=N\Nc1nc2ccccc2[nH]1)/c1cccc2cccnc12 | . | 4µM | . | -101 | . | .
CCOC(=O)c1ccc(P(=O)(c2ccccc2)c2ccccc2)cc1 | . | - | . | -97 | . | .
O=C1Nc2ccccc2S/C1=C/c1cccs1 | - | 6.3µM | ? | - | - | -
CCNS(=O)(=O)c1ccc(NC(=O)c2ccccc2OCC)cc1 | - | 5.6µM | - | - | - | -
CCc1cc(=O)oc2c3c(cc(OCC(=O)NCc4cccnc4)c12)OC(C)(C)CC3 | . | ? | - | - | . | -
Cc1ccccc1OCC(=O)Nc1ccc(C)c(S(=O)(=O)N2CCCCCC2)c1 | ? | ? | - | - | ? | ?
COCCNC(=S)N1CCc2cc(OC)c(OC)cc2C1COc1cc(C)cc(C)c1 (stereo not given) | 7.94µM | ? | - | - | - | -
OC(CN1CCOCC1)Cn1c(-c2cccc(Cl)c2)nc2ccccc21 (stereo not given) | - | - | . | -101.8 | - | .
CN1CCN(S(=O)(=O)c2ccc(NC(=O)c3csc4ccccc34)cc2)CC1 | - | 10µM | . | - | - | .
COc1ccc(-c2noc(CSc3nnc(-c4ccncc4)n3-c3ccc(OC)cc3)n2)cc1 | - | . | - | - | - | -
C#CC(=O)N(c1cccc(OC)c1)C(C(=O)NC1CCCC1)c1cccs1 (stereo not given) | 2.9µM | 0.56µM | 14µM | -101 | ? | 20µM
CCC(=O)N1CCc2cc(S(=O)(=O)CCC(=O)Nc3ccc(Cl)c(C(F)(F)F)c3)ccc21 | - | . | 7.9µM | -91 | - | 5µM
O=C(c1ccc(F)cc1)C1CCN(Cc2ccccc2F)CC1 | . | . | - | ? | . | -
C=CCOC(=O)C(C(C)=O)[C@@H](NC(=O)OC)c1ccco1 (stereo not given in full) | - | . | . | . | . | .
Cc1ccc(NC(=O)Nc2nnc(SCC(=O)Nc3ccc(F)cc3F)s2)cc1 | . | . | -[7.34 µM] | - | - | -[7.34 µM]
Cc1ccccc1CNC(=O)CN1CCSc2ccccc21 | . | . | - | - | - | -
Cc1ccc(NC(=O)/C=C/c2ccccc2)c(Br)c1 | . | . | - | - | - | -
Cc1coc2c(O)cc3c(c12)O[C@@]1(N2CCCCC2)C(=O)NCCC[C@@H]31 | - | . | . | . | . | .
SMILES | Marburg entry inh | HCV inh | Vaccinia Venus | HCMV antiviral | LASV entry inh | VACV mCherry inh
O=C(CCCN1C(=O)/C(=C\c2cccs2)SC1=S)Nc1cccnc1 | - | - | - | -93 | - | -
O=C(CN1CCC(C(=O)c2ccc(F)cc2)CC1)Nc1ccc(F)cc1 | ? | 10µM | ? | - | ? | ?
CC(=O)Nc1ccccc1C | . | - | - | ? | . | -
CC(CCCC(C)(C)O)NC(=O)c1cc(COc2ccc3ncccc3c2)on1 (stereo not given) | - | 5.62µM | - | -87.5 | ? | -
OCCN1CCN(Cc2ccc3c(c2)CN(Cc2cnc(-c4ccccc4)s2)CCO3)CC1 | . | . | - | . | . | -
O=C(NCC1COc2ccccc2O1)c1cccc(S(=O)(=O)N2CCN(c3ccccc3)CC2)c1 (stereo not given) | ? | ? | - | -76 | - | -
O=C1NC(=O)C(=Cc2cc3c(cc2[N+](=O)[O-])OCO3)C(=O)N1 | - | - | - | -63.4 | - | -
CCOc1ccc(S(=O)(=O)c2cc3cccc(OCC)c3oc2=O)cc1 | - | . | - | - | - | -
COc1cccc(-n2nnnc2S(C)(=O)=O)c1 | ? | ? | ? | . | 8.9µM | ?
CCOCOCc1cc(OC(C)C)ccc1N1C(=O)C[C@@H](C(=O)OC)[C@H]1c1ccc(OC(C)C)c(OC)c1 | . | . | . | - | . | .
CCN(CC)S(=O)(=O)c1cccc(NC(=O)c2ccc(Br)cc2)c1 | - | 8.9µM | - | ? | - | ?

From PubChem
